RORgamma inh: ROR gamma (mouse) transcription inhibition; P51450; Drosophila S2 Gal4-RORgamma UAS-luciferase reporter, 20 h; Potency, µM (top dose mostly 53.6 µM), for inactives: top-dose activity change, negative = inhibition, hits mostly inhibitors; hit rate 5.4% among 310,000; further: nearly all actives have a fitted effect of over 60% in size
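Luciferase reporter read in Schneider cells carrying Gal4-RORγ (mouse) and UAS-Photinus luciferase; cells given compound 1 h before 700 uM copper sulfate induction, then incubated 20 h at ambient temperature.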
Sfp PPTase inh: inhibitors of Bacillus subtilis Sfp phosphopantetheinyl transferase. Biochemical Sfp PPTase activity, qHTS. Potency, µM, without a hit: largest response in the series, negative = inhibition, usual class: inhibitors. hit rate 3.5% among 310,000;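 further: the enzyme is Sfp with the accession as filed and its product quenches rhodamine fluorescence; 0% = enzyme reaction without inhibitor and -100% = no enzyme wells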
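Reaction rates are the 30-min fluorescence difference (ex 525, em 598 nm) in wells containing 15 nM Sfp, 5 uM rhodamine-CoA and 12.5 uM BHQ-2-YbbR at pH 7.6 with 10 mM MgCl2.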
Gal4-VP16 FLuc: inhibits Gal4-VP16 luciferase reporter, ROR gamma counter-screen; AID 2546; Potency, µM (highest dose often 53.6 µM), for inactives: at the top dose activity, negative = inhibition, usual class: inhibitors; hit rate 3.5% among 310,000; Drosophila S2 Gal4-VP16 UAS-luciferase, luminescence, 20 h;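 further: Gal4-VP16 expression switched on by copper sulfate through the metallothionein promoter; nearly all actives have a fitted effect of over 50% in size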
PLK1 PBD block: PLK1 (human) polo-box domain binding inhibition; P53350; Plk1 PBD binding of FITC phosphopeptide, fluorescence polarization; Potency, µM, for inactives: max response, negative = inhibition, usual class: inhibitors; hit rate 2.8% among 360,000; further: series mostly up to about 57 µM; nearly all actives have a fitted effect of over 65% in size
Target sequence (P53350 whole entry, looked up, the tested form may be a part): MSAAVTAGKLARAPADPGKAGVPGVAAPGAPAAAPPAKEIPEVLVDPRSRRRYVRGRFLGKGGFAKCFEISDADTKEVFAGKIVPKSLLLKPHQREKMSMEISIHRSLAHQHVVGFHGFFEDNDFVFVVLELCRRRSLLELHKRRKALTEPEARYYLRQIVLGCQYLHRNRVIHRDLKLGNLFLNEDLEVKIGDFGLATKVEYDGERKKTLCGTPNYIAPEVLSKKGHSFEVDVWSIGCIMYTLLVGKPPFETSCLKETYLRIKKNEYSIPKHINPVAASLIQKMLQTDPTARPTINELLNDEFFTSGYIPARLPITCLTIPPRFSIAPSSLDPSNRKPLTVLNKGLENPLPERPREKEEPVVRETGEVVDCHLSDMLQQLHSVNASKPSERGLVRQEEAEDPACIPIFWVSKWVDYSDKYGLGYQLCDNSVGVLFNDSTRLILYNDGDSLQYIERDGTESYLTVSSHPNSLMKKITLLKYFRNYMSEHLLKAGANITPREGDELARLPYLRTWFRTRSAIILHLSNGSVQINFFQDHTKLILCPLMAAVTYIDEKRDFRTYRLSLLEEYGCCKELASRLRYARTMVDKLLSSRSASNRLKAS
ALDH1A1 inh: blocks purified human ALDH1A1 activity; P00352; Purified ALDH1A1, NADH fluorescence, propionaldehyde substrate; Potency, µM (top dose mostly 75.3 µM), inactives show at the highest dose activity, negative = inhibition, hits mostly inhibitors; hit rate 7.3% among 220,000; active means well fitted inhibition curve with a large enough effect, not every such curve was filed as active; inconclusive means small, poorly fitted or top-dose-only effect, or another doubt; inactive means no such curve, though single readings can be large or run the other way;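 further: plate controls were no enzyme wells and a reference inhibitor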
* hit, by the source's call; u = inconclusive; x = no result shown; [ ] = another dose, or the depositor's remark. An excerpt weighted towards active compounds, which were near 12% of everything screened. Unless noted, the call rests on the fitted dose curve; in most records, active means well fitted curve in the direction sought with a large enough effect; inconclusive means small, poorly fitted or top-dose-only effect, or another doubt; inactive means no such curve, though single readings can be large; an effect the other way counts as inactive or inconclusive. Unless noted, on the % scale 0 is the no-effect control and ±100 the full control effect; potency means the concentration at half of the fitted maximal effect.

SMILES | RORgamma inh | Sfp PPTase inh | Gal4-VP16 FLuc | PLK1 PBD block | ALDH1A1 inh
C[C@H](CN(C)C)C(=O)c1ccccc1C(=O)O | x | x | x | x | -1.7%[13.5 µM]
O=C(CN1CCN(Cc2ccccc2)CC1)Nc1ccc(Cl)cn1 | 6.6% | 7.0% | -4.2% | -6.2% | u
CCOC(=O)c1ccc(NC(=O)c2ccc(NC(=O)c3ccccc3)cc2)cc1 | 3.7% | 4.3% | 11.3% | -6.7% | 5.5%
CC(=O)c1cccc(NC(=O)NC2CCCCCCC2)c1 | -9.9% | 0.9% | -20.6% | 2.7% | x
S=C(NCCc1ccccc1)N/N=C/C1CCCCC1 | 1.41µM* | 13.3% | 5.62µM* | x | -5.9%
COc1ccc(-n2c(C)cc(/C=C3\SC(=O)NC3=O)c2C)cc1 | 13.8% | u | 27.9% | -25.8% | x
CC(C)(C)c1ccc(C(=O)NN=C2CCCC2)cc1 | u | 14.7% | 6.1% | 4.4% | x
Cc1cccc([C@@H]2CN(C)CCc3c2cc(O)c(O)c3Cl)c1 | -27.6% | 79.4µM* | -11.2% | x | -8.0%
O=C(CSc1ncnc2sc3c(c12)CCCC3)c1ccco1 | u | u | -7.0% | -14.3% | 22.4µM*
Cc1ccc(CNc2ccc3c(c2)ncn3C(C)(C)C)cc1 | 1.41µM* | -10.1% | u | -3.8% | u
Cc1cc(NC(=O)c2cccc(COc3ccc(Br)cc3)c2)no1 | 7.08µM* | u | u | -2.8% | 6.0%
CCCCC[C@@H]1C=C(C(=O)O)[C@H](c2ccc(CC)cc2)N1S(=O)(=O)c1ccc(C)cc1 | x | x | x | 26.7µM* | x
COCCNC(=O)C1CCCN(C(=O)c2csc3ccccc23)CC1 (stereo not drawn) | x | x | x | -3.3% | x
Cc1ccc(C)c(NC(=S)N(C)CCO)c1 | -5.3% | -14.0% | -8.1% | -4.4% | 6.1%
O=S(=O)(Nc1cccc2ncccc12)c1cccs1 | 2.24µM* | 6.4% | 1.3%[0.365 µM] | 2.0% | -6.8%
COCOc1cc(OC)ccc1C(=O)/C=C/c1cccc(C(F)(F)F)c1 | 4.5% | -3.3% | -11.1% | x | -4.1%
Cc1ccc(N=C2SC(C(=O)O)CC(=O)N2C)cc1C (stereo not drawn) | -2.1% | 2.8% | -16.5% | -7.7% | 2.7%
Cc1cc(O)c(Sc2ncn[nH]2)cc1NS(=O)(=O)c1ccc(Cl)cc1 | x | x | x | 0.7% | x
Cc1ccc(S(=O)(=O)Nc2cc(C)c(O)c(Sc3n[nH]c(C)n3)c2)cc1 | -9.0% | 70.8µM* | -4.2% | -7.5% | x
COc1ccc(Nc2nc3ccccc3c(=O)[nH]2)cc1 | 20.2% | 16.4% | -1.6% | 23.8µM* | x
CC(C)C[C@H](NC(=O)c1[nH]cnc1C(=O)N[C@H](C)c1ccccc1)C(=O)OC(C)(C)C | 5.01µM* | 29.1% | 5.62µM* | 0.1% | -5.9%
Cc1cc(C(C2C(=O)CC(C)(C)CC2=O)C2C(=O)CC(C)(C)CC2=O)cc(C)c1OC(F)F | -15.3% | -9.9% | 3.5% | 5.32µM* | x
c1ccc(SCCOCCn2cncn2)cc1 | 25.7% | -18.6% | -10.3% | -5.2% | 28.2µM*
CC(=O)c1cccc(NC(=S)NC(=O)c2cccc(Cl)c2)c1 | 2.82µM* | -16.6% | 10µM* | -13.9% | 20µM*
O=C(Nc1nccs1)c1ccc(Br)c(S(=O)(=O)N2CCCC2)c1 | u | 22.1% | u | -11.9% | x
SMILES | RORgamma inh | Sfp PPTase inh | Gal4-VP16 FLuc | PLK1 PBD block | ALDH1A1 inh
CCCN(CC(=O)NC(=O)NCc1ccccc1)CC(=O)Nc1ccc(F)c(F)c1F | x | x | x | -8.3% | x
Cc1cc2c(SCC(=O)Nc3ccccc3O)ncnc2s1 | x | x | x | 29.9µM* | x
Cn1c2ccccc2c2cc(/C=N/NC(=O)c3cc(O)ccc3O)ccc21 | u | -22.0% | u | 21.2µM* | x
COC(=O)c1ccc(-c2ccc(/C=N/NC(=O)CC3(C)OCCCO3)o2)cc1 | 0.0% | 50.1µM* | -1.0% | -3.1% | u
COc1ccc(/C=N/NC(=S)NC2CCS(=O)(=O)C2)cc1OC (stereo not drawn) | 15.8µM* | 56.2µM* | u | -10.0% | -14.3%
c1ccc(Cc2nnc3sc(C4COc5ccccc5O4)nn23)cc1 (stereo not drawn) | u | u | 2.1% | 15µM* | 25.1µM*
Cn1c(-c2ccc3c(c2)OCO3)cnc1NCc1ccccc1 | -25.6% | -20.7% | -3.2% | 0.0% | u
Cc1ccccc1C(=O)N1CCN(c2ccc([N+](=O)[O-])c(NCc3cccnc3)c2)CC1 | u | -7.0% | -1.8% | -8.9% | 15.8µM*
COc1ccc(CCNC(=O)Nc2nc(C(N)COCc3ccccc3)cs2)cc1OC (stereo not drawn) | x | x | x | -2.1% | x
CC(=O)c1ccc(S(=O)(=O)N2CCN(C(=O)c3ccc(COc4ccccc4)o3)CC2)cc1 | x | x | x | -0.2% | x
Cc1cc(N2CCCCC2)nc2c(C)cccc12 | u | 0.3% | -6.9%[10 µM] | -5.8% | -12.2%
O=C(c1ccco1)N1CCN(c2nc(C3CC3)nc3sc4c(c23)CCCC4)CC1 | 2.8% | 79.4µM* | -0.3% | -24.3% | 22.4µM*
COc1ccc(-c2ccc3c(n2)CCCN3C[C@H](O)CN2CCCc3nc(C)c(C)cc32)cc1 | 28.2%[10 µM] | u | -0.2%[10 µM] | x | u
O=C(/C=C/c1ccco1)NCc1ccc(F)cc1 | 6.6% | 39.8µM* | 1.8%[10 µM] | u | 17.8µM*
O=S(=O)(O)CCCS(=O)(=O)O | 7.1% | 15.9% | -2.2% | x | x
O=C(c1ccccc1F)N1CCN(c2ccc([N+](=O)[O-])c(NCC3CCCO3)c2)CC1 (stereo not drawn) | 27.1% | 13.3% | -8.6% | -6.4% | 11.2µM*
CN(C(=O)c1cccc(NC(=O)Cc2ccc(NC(=O)C3CCN(C(=O)C4CCCC4)CC3)cc2)c1)C1CCCC1 | x | x | x | 15.7% | x
CCC1(CC)Cc2ccccc2-c2nc(CN3CCOCC3)[nH]c(=O)c21 | -23.9% | 5.5% | -14.7% | -10.1% | u
CC1(C)COC(/C=C/c2cccc([N+](=O)[O-])c2)=N1 | u | -1.9% | 1.41µM* | -4.2% | 14.1µM*
COC(=O)CN=C1OC(=O)N2C(=O)C3=C4C(C[C@H]5C(=O)N(c6ccccc6)C(=O)[C@H]5[C@H]4[C@@]12Cc1ccccc1)[C@H]1C(=O)N(c2ccccc2)C(=O)[C@H]1[C@H]3C (stereo partly drawn) | 1.7% | 24.8% | -6.2% | x | -6.2%
COc1cc(/C=N/NC(=O)CCn2nnc3ccccc32)ccc1O | 39.5% | 11.6% | -1.8% | -8.9% | 11.7%
COC(=O)C1=COC(O[C@H]2OC(CO)[C@H](O)C(O)C2O)[C@H]2C1C(=O)C[C@@H]2C (stereo partly drawn) | 7.0% | 2.7% | 2.4% | x | -0.1%
CCCN1C(=O)C(Cc2nc3ccccc3c(=O)n2-c2ccccc2)c2ccccc21 (stereo not drawn) | 34.4%[10 µM] | -11.9% | 0.3% | -22.6% | 8.91µM*
CC(C)(C)c1ccc(C(O)c2ncc(-c3ccc(F)cc3)[nH]2)cc1 (stereo not drawn) | x | x | x | 4.6% | x
COC(=O)[C@]12CCCCC=C1N(CCc1ccc(OC)c(OC)c1)C(=O)[C@H](CC(=O)NCc1cccc(C(F)(F)F)c1)C2 | x | x | x | -9.2% | x

Compound activity from PubChem BioAssay.
